Where only a bound is given, the exact number is not on record here.

Our source for the XTT viability, phenotypic severity score and drug effect values is the supplement of paper PMC6805474.

Experiment [1] relates to Schistosoma mansoni schistosomula (LE). Kind of experiment: XTT viability relative to DMSO control; higher = more viable (less active). Conditions: 72 h; 10 µM. Here is the method:
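XTT/PMS was then added for a further 24 h (72 h total) and A450 was read. % viability = (sample - heat-killed control)/(DMSO control - heat-killed control) x 100, from duplicate wells in two independent experiments.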
In general terms: Tetrazolium dyes change colour on reduction, which living cells bring about.

The subject of experiment [2] is Schistosoma mansoni schistosomula (NMRI). Put plainly: phenotypic severity score (0-4); higher = more antischistosomal effect, active = 2 or more. As to conditions: 10 µM.
In experiment [3] the test system is Schistosoma mansoni schistosomula (Liberian). Kind of experiment: drug effect (1 - score/DMSO control score) (fraction); higher = more antischistosomal effect, active = 0.5 or more; extreme values may be limits of the assay. As to conditions: 10 µM. The gist of the method: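 A plate was valid only if its 0.1% DMSO wells averaged a score of at least 2. Those wells ran beside duplicate wells in which 50 Liberian-strain Schistosoma mansoni schistosomula each, transformed mechanically from cercariae and pre-incubated at least 12 h, met 10 µM compound in Medium 199 with 5% FCS at 37 °C, 5% CO2. Scoring was visual at 10× at 24, 48 and 72 h, from 3 (normal) to 0 (dead) in quarter-point steps. Drug effect was derived from the mean test-well score against the mean DMSO-well score, with negatives set to zero.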
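Throughout, for phenotypic severity score (0-4): visual microscopic scoring of shape, motility and density changes versus 0.5% DMSO solvent controls, one point per descriptor, degeneracy or death scored 4, mean of duplicate wells.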

As for `CC(C)NCC(=O)Nc1cccc(C(=O)Nc2cccc(C(F)(F)F)c2)c1`, the XTT viability in experiment [1] is 86.7%. Further, the phenotypic severity score in experiment [2] (24 h), in experiment [2] (48 h) and in experiment [2] (72 h) was 0 (inactive) each time. The drug effect in experiment [3] (24 h) is 0.2 (inactive); in experiment [3] (48 h) it was 0.167 (inactive); in experiment [3] (72 h), 0.375 (inactive).

With `CC(C)(C)c1cc(C(=O)Nc2cccnc2)cc(C(=O)Nc2cccnc2)c1`, the XTT viability in experiment [1] amounted to 79.8%. Further, the phenotypic severity score in experiment [2] (24 h), in experiment [2] (48 h) and in experiment [2] (72 h) was 0 (inactive) throughout. Besides, the results for the drug effect in experiment [3] (24 h), in experiment [3] (48 h) and in experiment [3] (72 h) were < 0 (inactive), 0.0811 (inactive) and 0.0556 (inactive), respectively.

Regarding `COc1cccc(-n2nnnc2S(C)(=O)=O)c1`, the XTT viability in experiment [1] is -0.214%. Besides, the phenotypic severity score in experiment [2] (24 h), in experiment [2] (48 h) and in experiment [2] (72 h) was 4 (active) throughout. Also, the drug effect in experiment [3] (24 h), in experiment [3] (48 h) and in experiment [3] (72 h) was 1 (active) throughout.

As to `COC(=O)Nc1nc2cc(C(=O)c3ccccc3)ccc2[nH]1`, the XTT viability in experiment [1] came to 71.1%. In addition, the phenotypic severity score in experiment [2] (24 h), in experiment [2] (48 h) and in experiment [2] (72 h) was 0 (inactive) in each case. In addition, the drug effect in experiment [3] (24 h) was 0.15 (inactive); in experiment [3] (48 h), 0.189 (inactive); in experiment [3] (72 h), 0.278 (inactive).

On to `CC1=Nc2ccc(Cl)cc2C(c2ccccc2)N1CCNC(=O)CN(C)C` (configuration not stated), for which the XTT viability in experiment [1] worked out at 113%. The phenotypic severity score in experiment [2] (24 h), in experiment [2] (48 h) and in experiment [2] (72 h) was 0 (inactive) throughout. The drug effect in experiment [3] (24 h) was 0.35 (inactive); in experiment [3] (48 h), 0.333 (inactive); in experiment [3] (72 h) it was 0.375 (inactive).

On to `CCCn1nnc(NC(=O)COc2ccc(C3CCCCC3)cc2)n1`, for which the XTT viability in experiment [1] came out at 89.6%. Moreover, the phenotypic severity score in experiment [2] (24 h), in experiment [2] (48 h) and in experiment [2] (72 h) was 0 (inactive) each time. Further, the figures for the drug effect in experiment [3] (24 h), in experiment [3] (48 h) and in experiment [3] (72 h) were 0.136 (inactive), 0.2 (inactive) and 0.182 (inactive), respectively.

For the compound `CC(Oc1cccc(Cl)c1)C(=O)Nc1ccc2oc(-c3ccncc3)nc2c1` (configuration not stated), the XTT viability in experiment [1] came out at 109%. Besides, the phenotypic severity score in experiment [2] (24 h) was 1 (inactive); in experiment [2] (48 h), 0 (inactive); in experiment [2] (72 h), 0 (inactive). In addition, the drug effect was 0.318 (inactive) in experiment [3] (24 h), 0.45 (inactive) in experiment [3] (48 h) and 0.564 (active) in experiment [3] (72 h).

Regarding `CC(C)(C)C1CCC(CC2=C(O)C(=O)c3ccccc3C2=O)CC1` (configuration not stated), the XTT viability in experiment [1] is 71.7%. The phenotypic severity score is 3 (active) in experiment [2] (24 h), 2 (active) in experiment [2] (48 h) and 2 (active) in experiment [2] (72 h). Moreover, the drug effect in experiment [3] (24 h) is 0.2 (inactive); in experiment [3] (48 h) it was 0.189 (inactive); in experiment [3] (72 h) it was 0.278 (inactive).

With `O=C(NCCN1CCCC1)c1cc(NCCCCN2CCC(F)(F)CC2)nc2ccc(Cl)cc12`, in experiment [1], the XTT viability turned out to be 86.9%. For the same compound, the phenotypic severity score is 2 (active) in experiment [2] (24 h), 4 (active) in experiment [2] (48 h) and 4 (active) in experiment [2] (72 h). The drug effect was 0.3 (inactive) in experiment [3] (24 h), 0.389 (inactive) in experiment [3] (48 h) and 0.562 (active) in experiment [3] (72 h).

`O=C(NC1CC1)c1ccc(N2CCOc3ccc(Cl)cc32)s1`: the XTT viability in experiment [1] was found to be 83.5%. In addition, the phenotypic severity score in experiment [2] (24 h), in experiment [2] (48 h) and in experiment [2] (72 h) was 0 (inactive) each time. In addition, the drug effect in experiment [3] (24 h) was 0.35 (inactive); in experiment [3] (48 h), 0.459 (inactive); in experiment [3] (72 h), 0.5 (active).

Regarding `Cc1cc(O)nc(-n2nc(C)cc2C)n1`, the XTT viability in experiment [1] is 93.1%. Further, the phenotypic severity score in experiment [2] (24 h), in experiment [2] (48 h) and in experiment [2] (72 h) was 0 (inactive) in each case. Moreover, the drug effect in experiment [3] (24 h) is 0.15 (inactive); in experiment [3] (48 h), 0.243 (inactive); in experiment [3] (72 h), 0.576 (active).

For `CCOc1ccc(-c2nc(CNCCc3ccc(F)cc3)cs2)cc1`, the XTT viability in experiment [1] stood at 2.26%. For the same compound, the phenotypic severity score in experiment [2] (24 h), in experiment [2] (48 h) and in experiment [2] (72 h) was 0 (inactive) each time. For the same compound, the drug effect in experiment [3] (24 h) was 0.273 (inactive); in experiment [3] (48 h) it was 0.4 (inactive); in experiment [3] (72 h), 0.632 (active).

In the case of `CS(=O)(=O)c1cccc(-c2cnc3[nH]cc(-c4ccc(CCC(=O)O)cc4)c3c2)c1`, the XTT viability in experiment [1] turned out to be 86.9%. Besides, the phenotypic severity score in experiment [2] (24 h), in experiment [2] (48 h) and in experiment [2] (72 h) was 0 (inactive) in each case. The results for the drug effect in experiment [3] (24 h), in experiment [3] (48 h) and in experiment [3] (72 h) were 0.227 (inactive), 0.6 (active) and 0.455 (inactive), respectively.

Take `Cc1ccc(S(=O)(=O)Nc2ccc(CN3CCN(C(=O)c4cccc(C#N)c4)CC3)cc2)cc1`: in experiment [1], the XTT viability is 131%. For the same compound, the phenotypic severity score in experiment [2] (24 h) is 0 (inactive); in experiment [2] (48 h), 1 (inactive); in experiment [2] (72 h), 1 (inactive). Moreover, the figures for the drug effect in experiment [3] (24 h), in experiment [3] (48 h) and in experiment [3] (72 h) were 0.05 (inactive), 0.0556 (inactive) and 0.0625 (inactive), respectively.

With `O=C(c1ccc(NCCO)cc1)C1C[C@H]1c1ccc(Cl)cc1` (some centres not stated), the XTT viability in experiment [1] amounted to 93.3%. Moreover, the phenotypic severity score in experiment [2] (24 h), in experiment [2] (48 h) and in experiment [2] (72 h) was 0 (inactive) in each case. The drug effect in experiment [3] (24 h) was 0.135 (inactive); in experiment [3] (48 h), 0.278 (inactive); in experiment [3] (72 h), 0.625 (active).

As for `Cc1cc(NC(=O)c2ccc(Oc3ccc(Cl)cc3O)o2)no1`, the XTT viability in experiment [1] worked out at 99.6%. Also, the phenotypic severity score in experiment [2] (24 h), in experiment [2] (48 h) and in experiment [2] (72 h) was 0 (inactive) in each case. In addition, the drug effect is 0.1 (inactive) in experiment [3] (24 h), < 0 (inactive) in experiment [3] (48 h) and 0.111 (inactive) in experiment [3] (72 h).

Turning to `Nc1ncnc2c1c(Cc1cccc3ccccc13)nn2CC1CCNCC1`, in experiment [1], the XTT viability was 96.2%. Further, the phenotypic severity score in experiment [2] (24 h), in experiment [2] (48 h) and in experiment [2] (72 h) was 0 (inactive) throughout. Further, the drug effect in experiment [3] (24 h), in experiment [3] (48 h) and in experiment [3] (72 h) was < 0 (inactive) throughout.

In the case of `CCn1cnc2c(Nc3cc(F)cc(F)c3)nc(C#N)nc21`, in experiment [1], the XTT viability worked out at 97.7%. In addition, the phenotypic severity score in experiment [2] (24 h), in experiment [2] (48 h) and in experiment [2] (72 h) was 4 (active) in each case. Further, the drug effect in experiment [3] (24 h) is 0.351 (inactive); in experiment [3] (48 h), 0.889 (active); in experiment [3] (72 h), 0.75 (active).

Turning to `O=C(Nc1cccc(Cl)c1)c1cnc(N2CCN(c3ccncc3)CC2)c(Cl)c1`, in experiment [1], the XTT viability is 3.67%. The phenotypic severity score is 2 (active) in experiment [2] (24 h), 4 (active) in experiment [2] (48 h) and 4 (active) in experiment [2] (72 h). For the same compound, the drug effect in experiment [3] (24 h) was 0.8 (active); in experiment [3] (48 h) it was 0.946 (active); in experiment [3] (72 h) it was 1 (active).

Regarding `CCCCS(=O)(=O)Nc1ccc2cnn(C)c2c1`, in experiment [1], the XTT viability is 141%. Besides, the phenotypic severity score in experiment [2] (24 h), in experiment [2] (48 h) and in experiment [2] (72 h) was 0 (inactive) in each case. For the same compound, the drug effect in experiment [3] (24 h) is 0.0811 (inactive); in experiment [3] (48 h) it was 0.111 (inactive); in experiment [3] (72 h), 0.0625 (inactive).

With `Cc1cc(C)n(-c2ccc(NC(=O)C3CCN(Cc4cnc(C)s4)CC3)cc2)n1`, the XTT viability in experiment [1] was found to be 135%. Besides, the phenotypic severity score in experiment [2] (24 h), in experiment [2] (48 h) and in experiment [2] (72 h) was 0 (inactive) each time. The drug effect in experiment [3] (24 h) was 0.1 (inactive); in experiment [3] (48 h) it was 0.135 (inactive); in experiment [3] (72 h) it was 0.152 (inactive).
